{"source": "PubChem BioAssay AID1209", "about": "(Sanford-Burnham Center for Chemical Genomics, 2008)", "note": "Hit rate of the full screen: of about 190,000 compounds, about 810 (0.43%) were called active. Rule as the data show it: active = inhibition above about 50%; inactive = the rest. The list comes from a sample in which actives are over-represented; it also holds similar structures and randomly drawn compounds.", "data": [{"target": "Mannose-6-phosphate isomerase (Homo sapiens) (UniProt P34949)", "sequence (P34949 whole entry, looked up)": "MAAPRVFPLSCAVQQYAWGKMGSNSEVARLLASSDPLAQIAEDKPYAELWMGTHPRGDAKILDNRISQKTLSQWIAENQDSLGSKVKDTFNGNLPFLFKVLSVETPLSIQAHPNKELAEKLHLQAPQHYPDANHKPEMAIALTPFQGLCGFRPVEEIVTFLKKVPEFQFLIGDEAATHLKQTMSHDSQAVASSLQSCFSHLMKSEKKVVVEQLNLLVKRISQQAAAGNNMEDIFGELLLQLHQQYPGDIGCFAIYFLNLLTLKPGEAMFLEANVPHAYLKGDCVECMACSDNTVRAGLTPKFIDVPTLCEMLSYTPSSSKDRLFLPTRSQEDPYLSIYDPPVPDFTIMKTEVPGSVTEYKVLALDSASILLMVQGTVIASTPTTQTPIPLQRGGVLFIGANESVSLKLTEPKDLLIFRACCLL", "assay": "MPI enzyme activity inhibition – biochemical, fluorescence intensity, coupled assay, primary screen (AID 1209);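 also: plate controls were DMSO vehicle for no effect and wells lacking substrate for full effect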", "conditions": "purified PMI enzyme, at 20 µM, active compounds read high", "values": [{"smiles": "O=C(/C=C/NNC(=O)c1ccc(Cl)cc1)c1ccccc1", "inhibition": "-4.1% (inactive)"}, {"smiles": "O=[N+]([O-])c1cc(CN2CCCC2)c2cccnc2c1O", "inhibition": "5% (inactive)"}, {"smiles": "COc1ccc(-c2cc(=O)c3c(O)c(OC)c(O)cc3o2)cc1", "inhibition": "0.6% (inactive)"}, {"smiles": "CS(=O)(=O)N1CCN(C2CCN(Cc3ccccc3)CC2)CC1", "inhibition": "-0.6% (inactive)"}, {"smiles": "CCC(C)(C(=O)NC1CCCCC1)N(Cc1ccco1)C(=O)CC1NC(=O)NC1=O", "note": "(stereo not drawn)", "inhibition": "8.4% (inactive)"}, {"smiles": "COc1ccc(OC)c(-c2c3cc(O)c(=O)cc-3oc3cc(O)c(O)cc23)c1", "inhibition": "61.1% (active)"}, {"smiles": "O=C(Nc1ncccn1)c1ccc(C(F)(F)F)cc1", "inhibition": "4% (inactive)"}, {"smiles": "O=C1CCC([N+](=O)[O-])C(c2cccc(Cl)c2Cl)N1", "note": "(stereo not drawn)", "inhibition": "-4.8% (inactive)"}, {"smiles": "CCOC(=O)c1c(N)sc(C(=O)OCCOC)c1C", "inhibition": "51% (active)"}, {"smiles": "O=c1[nH]c(-c2ccc(F)cc2)nc2c1sc(=S)n2-c1ccccc1", "inhibition": "-0.9% (inactive)"}, {"smiles": "Cc1cc2cc(C=C(C#N)C#N)c(Cl)nc2cc1C", "inhibition": "20.3% (inactive)"}, {"smiles": "C/C(=N\\NC(=O)COc1ccc(C#N)cc1)c1ccccc1OC(F)F", "inhibition": "1% (inactive)"}, {"smiles": "CCOC(=O)N1CCN(C(=O)c2ccc(S(=O)(=O)NCc3ccco3)cc2)CC1", "inhibition": "-4.2% (inactive)"}, {"smiles": "Cc1ccc(OCc2n[nH]c(=S)n2N)cc1C", "inhibition": "1.5% (inactive)"}, {"smiles": "Cc1c(Br)c(C(=O)NCc2cc3cc(Cl)ccc3[nH]2)nn1C", "inhibition": "5.7% (inactive)"}, {"smiles": "CCOC(=O)c1sc(=S)n(-c2ccc(F)c(F)c2)c1N", "inhibition": "27% (inactive)"}, {"smiles": "O=C(NNC(=O)C1CCCN(S(=O)(=O)c2cccc(F)c2)C1)C1CC1", "note": "(stereo not drawn)", "inhibition": "6.8% (inactive)"}, {"smiles": "O=C(c1ccco1)N1CCN(c2nc(-c3ccc(F)cc3)cs2)CC1", "inhibition": "5.4% (inactive)"}, {"smiles": "CCOC(=O)CNC(=S)n1ncnc1N", "inhibition": "-9.1% (inactive)"}, {"smiles": "Cn1ccnc1Sc1cc(NCCCO)c([N+](=O)[O-])c2nonc12", "inhibition": "-0.6% (inactive)"}, {"smiles": "CCC1(C)Cc2[nH]c(=O)c(C#N)cc2CO1", "note": "(stereo not drawn)", "inhibition": "2.9% (inactive)"}, {"smiles": "COc1ccc(C2c3c(oc4ccc(C)cc4c3=O)C(=O)N2c2cc(C)ccn2)cc1OC", "note": "(stereo not drawn)", "inhibition": "30.5% (inactive)"}, {"smiles": "COc1ccc(N2C(=O)CCC(C(=O)NCCN3CCOCC3)C2c2ccc(OC)c(OC)c2)cc1", "note": "(stereo not drawn)", "inhibition": "17.2% (inactive)"}, {"smiles": "O=C(Nc1ccccc1Cl)N1CCN(C/C=C/c2ccccc2)CC1", "inhibition": "-2% (inactive)"}, {"smiles": "CC(OC(=O)/C=C/c1cccs1)C(=O)Nc1ccc(S(N)(=O)=O)cc1", "note": "(stereo not drawn)", "inhibition": "-5.9% (inactive)"}, {"smiles": "COc1ccc(C(=O)CCN2CCN(c3ccccc3F)CC2)cc1", "inhibition": "16.8% (inactive)"}, {"smiles": "CC1CCN(C(=O)c2ccc(SCc3ccccc3F)c([N+](=O)[O-])c2)CC1", "inhibition": "20% (inactive)"}, {"smiles": "CCn1c(COc2cccc3ccccc23)nnc1SCC(=O)OC1CCCCC1", "inhibition": "17.8% (inactive)"}, {"smiles": "Cc1ccc(C)n1-c1cc(S(=O)(=O)N2CCOCC2)ccc1N1CCCC1", "inhibition": "9.8% (inactive)"}, {"smiles": "COc1ccc(C(=O)NC(=S)NCC2CCCO2)cc1", "note": "(stereo not drawn)", "inhibition": "2.8% (inactive)"}, {"smiles": "CCc1c(O)cc2n(c1=O)-c1ccc(Cl)cc1C2(C)C", "inhibition": "2.7% (inactive)"}, {"smiles": "Cc1nnc(NC(=O)c2c(-c3ccccc3)noc2C)s1", "inhibition": "0.7% (inactive)"}, {"smiles": "COc1ccc(N(C(=O)CCl)C(C(=O)NCCc2ccccc2)c2cccs2)cc1Cl", "note": "(stereo not drawn)", "inhibition": "-8.6% (inactive)"}, {"smiles": "COc1cc(C2NC(=O)NC(c3ccccc3)=C2C(C)=O)ccc1OCC#N", "note": "(stereo not drawn)", "inhibition": "20.2% (inactive)"}, {"smiles": "O=C1NN=C(c2ccccc2)CC1c1ccc(Cl)cc1Cl", "note": "(stereo not drawn)", "inhibition": "4.2% (inactive)"}, {"smiles": "Cc1cc(C)nc(-n2nc(C)cc2NC(=O)c2cccc(S(=O)(=O)N3CCCCC3)c2)n1", "inhibition": "15.9% (inactive)"}, {"smiles": "Cc1ccc(S(=O)(=O)NCC(=O)N(CC(=O)NC(C)(C)C)Cc2cccs2)cc1", "inhibition": "-16% (inactive)"}, {"smiles": "CCc1cccc(C)c1NC(=S)NCC1CCN(c2ccc(OC)cc2)C1", "note": "(stereo not drawn)", "inhibition": "55% (active)"}, {"smiles": "CCOCCCNC(=O)C(c1ccc(C)cc1)N(Cc1cccs1)C(=O)c1ccccn1", "note": "(stereo not drawn)", "inhibition": "0.7% (inactive)"}, {"smiles": "O=C(Nc1cc(S(=O)(=O)N2CCOCC2)ccc1N1CCCC1)c1ccc2c(c1)S(=O)(=O)c1ccccc1C2=O", "inhibition": "61% (active)"}, {"smiles": "Cc1onc(-c2ccccc2Cl)c1C(=O)NC(=S)NCCc1ccccc1", "inhibition": "11.7% (inactive)"}, {"smiles": "O=[N+]([O-])c1c(NCCO)cc(N2CCC3(CC2)OCCO3)c2nonc12", "inhibition": "60.3% (active)"}, {"smiles": "COc1ccc(N2C(=O)/C(=C/c3cccs3)NC2=S)cc1", "inhibition": "65.2% (active)"}, {"smiles": "CCN=c1scc(-c2ccco2)n1/N=C/c1ccc(O)cc1", "inhibition": "-4.3% (inactive)"}, {"smiles": "CCN(CC(=O)NCCc1ccc(S(N)(=O)=O)cc1)Cc1nc2cc(OC)c(OC)cc2c(=O)[nH]1", "inhibition": "-4.3% (inactive)"}, {"smiles": "O=[N+]([O-])c1ccc(-c2cn(-c3ccccc3)c(=S)[nH]2)cc1", "inhibition": "-1.9% (inactive)"}, {"smiles": "O=C(CNCc1ccc(F)cc1)Nc1ccccc1[N+](=O)[O-]", "inhibition": "5% (inactive)"}, {"smiles": "NC(=S)N/N=C/c1cc([N+](=O)[O-])ccc1Cl", "inhibition": "-2.2% (inactive)"}, {"smiles": "CCN(C(=S)Nc1cccnc1)c1cccc2ccccc12", "inhibition": "61.2% (active)"}, {"smiles": "CC1=NOC(=O)/C1=C/c1ccc(-c2ccc(Cl)cc2)o1", "inhibition": "21.9% (inactive)"}, {"smiles": "O=C1OC(Nc2ccc(F)cc2F)c2ccccc21", "note": "(stereo not drawn)", "inhibition": "-10.1% (inactive)"}, {"smiles": "COc1cccc(OCc2nc(-c3cccc([N+](=O)[O-])c3)no2)c1", "inhibition": "4.9% (inactive)"}, {"smiles": "COc1ccc(Br)cc1C1CC(=O)N2CN(Cc3ccccc3)CSC2=C1C#N", "note": "(stereo not drawn)", "inhibition": "34.2% (inactive)"}, {"smiles": "O=C(COC(=O)c1cnccn1)NCc1ccc2c(c1)OCO2", "inhibition": "-15.9% (inactive)"}, {"smiles": "COC(=O)c1cccc(-n2[nH]nnc2=S)c1", "inhibition": "64.8% (active)"}, {"smiles": "Cc1sc2nc(CSc3n[nH]c(N)n3)[nH]c(=O)c2c1C", "inhibition": "-10.2% (inactive)"}, {"smiles": "CCOc1cccc2cc(C(C)=O)oc12", "inhibition": "-14.2% (inactive)"}, {"smiles": "CC(=O)Nc1ccc(/C=N/Nc2nc3ccccc3[nH]2)cc1", "inhibition": "20.8% (inactive)"}, {"smiles": "O=C(O)c1cc(NCc2c(F)cccc2Cl)ccc1N1CCOCC1", "inhibition": "4.6% (inactive)"}, {"smiles": "Cc1sc2nc(CSc3ccccc3)nc(N3CCC(C(N)=O)CC3)c2c1C", "inhibition": "13.3% (inactive)"}, {"smiles": "CCn1nnnc1SCC(=O)Nc1cc(OC)cc(OC)c1", "inhibition": "2.1% (inactive)"}, {"smiles": "COc1ccc(CC(=O)NCc2ccc3c(c2)cc(C)n3C)cc1OC", "inhibition": "6.1% (inactive)"}, {"smiles": "COc1ccc(C2CC(=O)N3CN(c4ccccc4F)CSC3=C2C#N)cc1OC", "note": "(stereo not drawn)", "inhibition": "34.9% (inactive)"}]}]}
